Source: PubChem
In the library only some 1.9% were active in any assay of this set; here they are far more common.
PG9 binder = binders of HIV-1 gp120 antibody PG9, primary screen, biochemical, TR-FRET; 0.43% of 360,000 active; inhibition, % at 6.7 µM; AID 624416, 2012; HIV-1 gp120 / PG9 antibody interaction; TR-FRET gp120-PG9 antibody binding; in the data active means inhibition above about 8.5%
Rev-erbA mod = modulators of Rev-erb alpha DNA binding, primary screen, biochemical, FITC-DNA, fluorescence polarization, uHTS. Nuclear receptor subfamily 1 group D member 1 (Homo sapiens), P20393. Rev-erbα–FITC-DNA binding, 90 min. activity, % at 10 µM. 0.79% of 370,000 active. AID 1259318, 2017;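 active means activity above about 14%, limit read from the data; passing the limit was not always enough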;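 further: 0% = DMSO wells with 35 nM protein and 100% = DMSO wells with 750 nM protein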
ZTA DNA inh = blocks Epstein-Barr virus ZTA, an EBNA-1 counter-screen. P03206. ZTA-DNA binding, fluorescence polarization. inhibition, % at 11 µM. 0.15% of 320,000 active; in the data active means inhibition above about 33%
aDG glyco up = activators of alpha-DG glycosylation, primary screen, uHTS, Pro5-aDG cells, AlphaScreen | AID 624168, 2012 | activation, % at 10 µM | alpha-DG glycosylation AlphaScreen (IIH6); 0% Pro5, 100% B10-LARGE cell signal | 0.22% of 360,000 active;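 active means activation of at least 8% versus controls, or a plate z-score of at least 8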;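 further: Pro5 are CHO cells carrying HIG-tagged alpha-DG that lacks glycosylation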
EBNA-1 inh = EBNA-1 DNA-binding inhibitors, primary screen, biochemical, fluorescence polarization; inhibition, % at 14.8 µM; 0.34% of 300,000 active; in the data active means inhibition above about 28%
NCF1 inh = p47phox/p22phox peptide binding inhibitors, primary screen, biochemical, uHTS, NADPH oxidase regulatory subunit; 0.53% of 220,000 active; AID 1274, 2008; fluorescence polarization, 2 h; inhibition, % at 24.7 µM;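 active means inhibition above about 30%, limit read from the data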;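 further: 0% = p47phox with labelled peptide and 100% = labelled peptide alone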
Target sequence (P14598 whole entry, looked up): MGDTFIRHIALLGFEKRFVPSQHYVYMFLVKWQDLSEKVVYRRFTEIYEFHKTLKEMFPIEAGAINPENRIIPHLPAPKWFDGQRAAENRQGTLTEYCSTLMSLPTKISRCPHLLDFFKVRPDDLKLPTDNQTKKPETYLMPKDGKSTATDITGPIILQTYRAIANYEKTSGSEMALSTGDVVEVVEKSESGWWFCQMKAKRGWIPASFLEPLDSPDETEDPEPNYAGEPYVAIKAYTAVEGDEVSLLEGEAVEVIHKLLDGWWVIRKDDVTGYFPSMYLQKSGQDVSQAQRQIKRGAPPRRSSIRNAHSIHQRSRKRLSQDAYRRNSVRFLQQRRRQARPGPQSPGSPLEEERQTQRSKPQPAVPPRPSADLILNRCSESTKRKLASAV
PG9 bind confirm = binders of anti-gp120 antibody PG9, confirmation, biochemical, TR-FRET; shares compounds with PG9 binder; TR-FRET PG9 antibody binding; inhibition, % at 6.7 µM; 90% of 1,500 active; AID 651571, 2012; in the data active means inhibition above about 9%
PGV04 Ab binding = binders of control antibody PGV04, counter-screen for PG9 antibody binder project, biochemical, TR-FRET, distinct HIV envelope site; AID 651604, 2012; shares compounds with PG9 binder; inhibition, % at 6.7 µM; 95% of 1,500 active; TR-FRET PGV04 antibody-gp120 binding; in the data active means inhibition above about 9.5%
Numbers without * were called inactive; nt = not tested or not shown.

SMILES	PG9 binder	Rev-erbA mod	ZTA DNA inh	aDG glyco up	EBNA-1 inh	NCF1 inh	PG9 bind confirm	PGV04 Ab binding
COCC1=C(C(=O)OC(C)OC(=O)OC(C)C)N2C(=O)[C@@H](NC(=O)/C(=N/OC)c3csc(N)n3)[C@H]2SC1 (stereo not given in full)	nt	6	nt	nt	nt	nt	nt	nt
O=C(Nc1cc(F)cc(F)c1)c1sc(Cl)nc1-c1ccccc1	9.6*	19	6	0	10	-4	14*	42*
COc1cccc(OCc2nn3c(=O)c(-c4ccccc4)nnc3s2)c1	12*	18	nt	0	nt	nt	19*	35*
COC(=O)c1cccc(OCC(C)CN2CCC(C(O)(c3ccccc3)c3ccccc3)CC2)c1 (stereo not given)	nt	-2	nt	nt	nt	nt	nt	nt
O=C(NCc1ccc(C(=O)NC2CCCC2)cc1)c1cccc(Br)c1	nt	-5	nt	nt	nt	nt	nt	nt
OC(COc1cccc2ccccc12)CN1CCN(c2ccc(Cl)cc2)CC1 (stereo not given)	18*	10	5	0	12	3	27*	31*
CCOc1ccccc1N(C(=O)c1ccco1)C(C(=O)NC1CCCC1)c1cccs1 (stereo not given)	1	-3	-4	0	-7	nt	nt	nt
COC(=O)c1ccccc1NC(=O)COc1ccc2c(c1)OCO2	9.2*	11	20	0	-5	nt	6	7
Cc1ccnc(N2CCCC(C(=O)Nc3ccc(C)c(C)c3)C2)n1 (stereo not given)	39*	0	11	0	11	nt	31*	42*
O=C(COc1ccccc1[N+](=O)[O-])Nc1ccc2oc(=O)ccc2c1	0	-26	-3	0	-5	nt	nt	nt
COCCCN1C(=O)C(=O)/C(=C(/O)c2ccc(OC(C)C)cc2)C1c1cccnc1 (stereo not given)	10*	0	2	0	-1	11	14*	19*
Nc1nc2c(-c3ccc(Br)cc3)nnn2c2ccccc12	11*	5	1	0	0	nt	13*	30*
CCc1cc2c(SCC(=O)NC(=O)c3cccn3C)ncnc2s1	21*	4	-14	1	-9	-18	18*	34*
CSc1nc(-c2cccs2)c(C#N)c(=O)[nH]1	49*	-9	7	0	10	-19	55*	68*
C=CCOc1cccc(C2/C(=C(\O)c3ccc4c(c3)OCCO4)C(=O)C(=O)N2CCN2CCOCC2)c1 (stereo not given)	9.3*	-7	1	0	7	nt	16*	21*
CNC(=O)NC(=O)CSc1nc(-c2cccs2)c(C#N)c(=O)[nH]1	58*	5	nt	0	nt	-5	58*	70*
CCc1cccc(CC)c1NC(=O)C1SC(=Nc2ccccc2C)C(c2nc3ccccc3s2)=C1N (stereo not given)	9.2*	-1	0	3	-20	-44	9.5*	13*
C[C@H]1[C@H](NC(=O)c2ccc(Cl)c(Cl)c2)CC[C@@]23CCCN2C(=O)CCC[C@@H]13	nt	-4	nt	nt	nt	nt	nt	nt
CCOc1ccc(Oc2c(Cl)c(Br)nn(Cc3cccc4ccccc34)c2=O)cc1	nt	2	nt	nt	nt	nt	nt	nt
Cc1ccc(C(=O)C2=C(O)C(=O)N(Cc3cccnc3)C2c2cccc([N+](=O)[O-])c2)o1 (stereo not given)	-1	0	8	0	0	nt	nt	nt
O=c1oc2ccccc2cc1-c1csc(Cc2nc(-c3ccc(Cl)cc3)cs2)n1	-1	7	8	1	15	-42	nt	nt
CC(C)C(=O)N1CC[C@H]2[C@H](CCCN2Cc2cc(F)cc(F)c2)C1	nt	0	nt	nt	nt	nt	nt	nt
O=C(OC12CCCN(C1)/C(=C/c1ccncc1)C2)C1CCCCC1 (stereo not given)	nt	-4	nt	nt	nt	nt	nt	nt
O=C(c1cc(Cl)cc(Cl)c1)N1CCC(Oc2cccnc2)CC1	nt	2	nt	nt	nt	nt	nt	nt
C=CCn1c(SCC(=O)NCCO)nc2sc(C)c(C)c2c1=O	-1	2	0	0	0	2	nt	nt
SMILES	PG9 binder	Rev-erbA mod	ZTA DNA inh	aDG glyco up	EBNA-1 inh	NCF1 inh	PG9 bind confirm	PGV04 Ab binding
CN(C)CCCN1C(=O)c2cccc3c(Br)ccc(c23)C1=O	1	0	1	1	6	9	nt	nt
CC(C)C(C#CC1CC1)N(Cc1ccc2c(c1)OCO2)C(N)=NC(=O)/C=C/c1ccccc1 (stereo not given)	nt	7	nt	nt	nt	nt	nt	nt
Cc1ccc2nc(SCC(=O)NCc3ccco3)c(C#N)cc2c1	13*	-3	21	0	4	33*	11*	18*
C=CCN1[C@H](Cc2ccccc2)COc2cccc(N3CCCC3)c2S1(=O)=O	nt	8	nt	nt	nt	nt	nt	nt
Cc1cc(SCC(=O)NC2(C#N)CCCCC2)nc2c(C)cccc12	23*	-2	3	0	8	nt	31*	37*
COc1ccc2nc(NC(=O)CSc3nc4cccnc4n3C)sc2c1	26*	7	30	2	19	-16	29*	42*
COc1ccccc1-c1nc(SCC(=O)NCc2ccco2)c2c(=O)n(C)c(=O)n(C)c2n1	28*	2	0	0	-3	nt	26*	30*
CCOC(=O)CSc1nc2ccsc2c(=O)n1C1CCN(C(=O)OCC)CC1	nt	-6	8	0	-12	-6	nt	nt
CC(COc1cccc(F)c1)CN1CCC(C(O)(c2ccccc2)c2ccccc2)CC1 (stereo not given)	nt	-7	nt	nt	nt	nt	nt	nt
CN(C)C1(CNC(=O)CC(NC(=O)c2ccccc2Cl)c2ccccc2)CCCCC1 (stereo not given)	17*	9	-6	0	-5	nt	8.9*	9.6*
CC1=C2NC(N)=[N+](CC3CC3)C(Cc3ccccc3)[C@@H]2n2c(=O)n(-c3ccccc3)c(=O)n2C1 (stereo not given in full)	nt	0	nt	nt	nt	nt	nt	nt
